Vif-A3G inh: Vif-A3G binding inhibition | Q9HC16 | HeLa A3G-eYFP + Vif (tagged APOBEC3G with the HIV-1 protein that degrades it), YFP fluorescence, overnight | Potency, µM (highest dose often 46.1 µM), most hits filed as inhibitors | 410,000 compounds, 0.076% hits | AID 602310; further: nearly all actives have a fitted effect of over 60% in size
Target sequence (Q9HC16 whole entry, looked up): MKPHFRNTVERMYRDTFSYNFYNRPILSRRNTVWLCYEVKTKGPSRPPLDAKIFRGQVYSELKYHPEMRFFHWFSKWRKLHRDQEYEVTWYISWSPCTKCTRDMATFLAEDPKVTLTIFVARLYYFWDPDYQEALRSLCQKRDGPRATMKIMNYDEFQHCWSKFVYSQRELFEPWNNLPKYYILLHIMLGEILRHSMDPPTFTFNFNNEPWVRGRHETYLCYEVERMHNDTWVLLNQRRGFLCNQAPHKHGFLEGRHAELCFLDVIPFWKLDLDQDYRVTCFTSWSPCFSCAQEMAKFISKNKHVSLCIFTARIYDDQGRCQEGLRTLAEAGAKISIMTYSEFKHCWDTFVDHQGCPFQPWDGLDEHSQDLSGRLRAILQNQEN
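Read-out is eYFP fluorescence (Ex 488/Em 500-530) from Vif-expressing HeLa A3G-eYFP cells; more signal means A3G escaped Vif-mediated degradation. Cells plated overnight, compound pinned in, incubated overnight at 37 deg C.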
SW480 rerep: induces DNA re-replication in SW480 colon adenocarcinoma cells. SW480 DNA re-replication, Hoechst DNA content imaging, 48 h. Potency, µM (top dose mostly 46.1 µM), most hits filed as activators. 340,000 compounds, 1.8% hits. AID 624297; further: nearly all actives have a fitted effect of over 55% in size
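First, 250 cells per well were seeded. Next, compound or vehicle (23 nL) was pinned in, plates sat 48 hr at 37 C. Finally Hoechst was added for 40 min before fluorescence scanning.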
Giardia killer: Giardia lamblia killing; Giardia lamblia trophozoite viability; activity change, % at 7.66 µM, hits read low; 340,000 compounds, 0.15% hits; AID 540267; in the data active means activity change below about -80%; inconclusive means between about -30% and that limit;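 further: parasites exposed to compound for two days anaerobically before the ATP read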
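Trophozoite viability was measured as ATP-dependent luminescence, read 15-30 min after reagent addition. Before that, parasites at 100 cells/well were exposed to compounds for 48 h, anaerobically, at 37 deg C.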
MCF10A rereplic: inducers of DNA re-replication in MCF 10A breast cells. MCF 10A DNA re-replication, Hoechst nuclear intensity, 48 h. Potency, µM (series often up to 46.1 µM), actives largely listed as activators. 350,000 compounds, 2.9% hits. AID 624296; further: nearly all actives have a fitted effect of over 50% in size
IL-1B inflam inh: blocks inflammasome-driven IL-1 beta release | THP-1 LPS/ATP IL-1B secretion, AlphaLISA, 16 h; stronger effect = lower value | 360,000 compounds, 4.7% hits | activity change, % at 57.5 µM; in the data active means activity change below about -50%; inconclusive means mostly about -30% to -49%
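THP-1 cells pretreated 1 hr with compounds (up to 57.5 uM final), then stimulated with LPS (250 ng/mL final) plus ATP (1.25 mM final); secreted IL-1B measured by AlphaLISA after 16 hr, decreased signal indicating inhibition.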
Vif-APOBEC3F blk: Vif-A3F binding inhibition; 390,000 compounds, 0.2% hits; Potency, µM (top dose mostly 46.1 µM); HeLa A3F-eYFP + Vif (tagged APOBEC3F with the HIV-1 protein that degrades it), YFP fluorescence increase; further: nearly all actives have a fitted effect of over 65% in size
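HeLa cells stably expressing A3F-eYFP plus Vif, plated and incubated overnight at 37 deg C, then exposed to compounds overnight at 37 deg C. Blocked degradation read as raised yellow fluorescence (Ex 488/Em 500-530).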
Hits are given with their value. Only some compounds are listed: those with a hit (about 6.9% of all), similar ones and a draw of the others. Unless noted, the call rests on the fitted dose curve; in most records, active means well fitted curve in the direction sought with a large enough effect; inconclusive means small, poorly fitted or top-dose-only effect, or another doubt; inactive means no such curve, though single readings can be large; an effect the other way counts as inactive or inconclusive.

For CCOC(=O)c1ccc2c(c1)nc(C1CCN(S(=O)(=O)c3cccs3)CC1)n2CC the results were Vif-A3G inh inactive, SW480 rerep inactive, Giardia killer inactive, MCF10A rereplic inconclusive, IL-1B inflam inh -79 and Vif-APOBEC3F blk inactive.
Screening Cc1cccc(NNC(=S)Nc2ccccc2)c1 returned Vif-A3G inh inactive, IL-1B inflam inh inactive and Vif-APOBEC3F blk inactive.
O=C(N/N=C/c1ccc2c(c1)OCO2)c1cc(-c2ccccc2)nc2ccccc12 was read as Vif-A3G inh inactive, SW480 rerep inactive, Giardia killer inactive, MCF10A rereplic inconclusive, IL-1B inflam inh inactive and Vif-APOBEC3F blk inactive.
`CCOC(=O)/C=c1/s/c(=C\c2c(OC)ccc3ccccc23)c(=O)n1CC(=O)NCC1CCCO1` (configuration not stated) gave Vif-A3G inh 11µM, SW480 rerep 15µM, Giardia killer inactive, MCF10A rereplic inconclusive, IL-1B inflam inh inactive and Vif-APOBEC3F blk inconclusive.
For COc1cccc(/C=N/NC(=O)c2nc(-c3ccccc3)cc(-c3ccccc3)n2)c1O the results were Vif-A3G inh inactive, SW480 rerep 8.2µM, Giardia killer inactive, MCF10A rereplic inactive, IL-1B inflam inh inactive and Vif-APOBEC3F blk inactive.
`COc1ccc(CSc2nnnn2-c2ccccc2)cc1` gave Vif-A3G inh inactive, SW480 rerep inactive, Giardia killer inactive, MCF10A rereplic inactive, IL-1B inflam inh inactive and Vif-APOBEC3F blk inconclusive.
CCCn1c(=N)c(C(=O)NC2CCCCC2)cc2c(=O)n3cc(C)ccc3nc21 was read as Vif-A3G inh inactive and Vif-APOBEC3F blk inconclusive.
N#CC1=C(S)N(c2ccccc2)C(c2ccc(-c3cccc(Cl)c3)o2)NC1=O (configuration not stated) was read as Vif-A3G inh inactive, SW480 rerep 23.1µM, Giardia killer inactive, MCF10A rereplic inconclusive, IL-1B inflam inh inactive and Vif-APOBEC3F blk 7.08µM.
Screening O=C(OCc1cc([N+](=O)[O-])cc2c1OCOC2)c1ccc2ccccc2n1 returned Vif-A3G inh inactive, SW480 rerep inactive, Giardia killer inactive, MCF10A rereplic inactive, IL-1B inflam inh inactive and Vif-APOBEC3F blk inactive.
For COc1ccc(-c2noc(-c3cccs3)n2)cc1OC the results were Vif-A3G inh inactive, SW480 rerep inactive, Giardia killer inactive, MCF10A rereplic inactive and Vif-APOBEC3F blk inactive.
For Cc1ccc(S(=O)(=O)NC(C)(C)CN2CCc3ccccc3C2)cc1 the results were Vif-A3G inh inactive, SW480 rerep 6.5µM, Giardia killer inactive, MCF10A rereplic inactive, IL-1B inflam inh inactive and Vif-APOBEC3F blk inactive.
Screening c1ccc(-c2nc(NCCCn3ccnc3)c3ccccc3n2)cc1 returned Vif-A3G inh inactive, SW480 rerep inactive, Giardia killer inactive, MCF10A rereplic inactive, IL-1B inflam inh -73.2 and Vif-APOBEC3F blk inactive.
COc1ccccc1C=NNC(=O)NN=Cc1ccccc1OC was read as Vif-A3G inh inactive, SW480 rerep inactive, Giardia killer inactive, MCF10A rereplic inactive, IL-1B inflam inh inactive and Vif-APOBEC3F blk inactive.
O=C(Nc1cc(Cl)ccc1-n1cncn1)c1ccc([N+](=O)[O-])o1 was read as Vif-A3G inh inconclusive, SW480 rerep 20.6µM, Giardia killer inconclusive, MCF10A rereplic inconclusive, IL-1B inflam inh -65.1 and Vif-APOBEC3F blk inconclusive.
Screening CCOC(=O)N(O)c1ccc(C=Cc2ccccc2)cc1 returned Vif-A3G inh inactive, SW480 rerep 12µM, Giardia killer inactive, MCF10A rereplic inconclusive, IL-1B inflam inh inconclusive and Vif-APOBEC3F blk inactive.
c1ccc(-c2ccc(-c3nc(-c4ccccn4)no3)cc2)cc1 was read as Vif-A3G inh inactive, SW480 rerep inactive, Giardia killer inconclusive, MCF10A rereplic inactive, IL-1B inflam inh inactive and Vif-APOBEC3F blk inactive.
For S=C(NCc1ccccc1)NC1CCSc2ccccc21 (configuration not stated) the results were Vif-A3G inh inactive, SW480 rerep inactive, Giardia killer inactive, MCF10A rereplic inactive, IL-1B inflam inh -74 and Vif-APOBEC3F blk inactive.
`O=C(NCc1ccc2c(c1)OCO2)c1nc(S(=O)(=O)Cc2ccccc2F)ncc1Cl` gave Vif-A3G inh inconclusive, SW480 rerep inactive, Giardia killer inconclusive, MCF10A rereplic inactive, IL-1B inflam inh -100 and Vif-APOBEC3F blk inactive.
Screening CC[C@@]1(c2ccccc2OC)C(=O)N(C(=O)OC)N1C(=O)OC returned Vif-A3G inh inactive, SW480 rerep inconclusive, Giardia killer inactive, MCF10A rereplic inconclusive, IL-1B inflam inh -87.3 and Vif-APOBEC3F blk inactive.
Screening N=c1c(C(=O)NC2CCCCC2)cc2c(=O)n3ccccc3nc2n1CCc1ccccc1 returned Vif-A3G inh inactive, SW480 rerep 2.3µM, Giardia killer inactive, MCF10A rereplic 2.6µM, IL-1B inflam inh inactive and Vif-APOBEC3F blk inactive.
O=C(NNc1c2ccccc2nc2ccccc12)c1cccc(O)c1 was read as Vif-A3G inh inactive, SW480 rerep inactive, Giardia killer inactive, MCF10A rereplic inactive, IL-1B inflam inh -80 and Vif-APOBEC3F blk inactive.
CCCN1CNc2c(c(=O)[nH]c(=S)n2CCC)C1 was read as Giardia killer inactive.
Cc1ccc(C(OCC(O)CNC(C)c2ccccc2)c2ccccc2)cc1 (configuration not stated) was read as Vif-A3G inh inactive, SW480 rerep inactive, Giardia killer inactive, MCF10A rereplic inconclusive, IL-1B inflam inh -106.6 and Vif-APOBEC3F blk inactive.
Screening CCN(CC)c1nc2c3c(nc4c(c3c1C#N)CC(=O)N4c1ccc(Cl)cc1)NC(C)=N2 returned Vif-A3G inh inactive, SW480 rerep inactive, Giardia killer inactive, MCF10A rereplic 9.2µM, IL-1B inflam inh inactive and Vif-APOBEC3F blk inactive.
Screening C=CCNC(=O)C1CC(c2cccc(OC)c2)=NO1 (configuration not stated) returned Vif-A3G inh inactive, SW480 rerep inactive, Giardia killer inactive, MCF10A rereplic inactive, IL-1B inflam inh inactive and Vif-APOBEC3F blk inactive.
Screening COCCNc1nc(Nc2ccc(F)cc2)c2sccc2n1 returned Vif-A3G inh inactive and IL-1B inflam inh inactive.
`CCOc1cccc(C(=O)Nc2cccc(-c3nnc(-c4ccc(C)cc4)o3)c2)c1` gave Vif-A3G inh inactive, SW480 rerep inactive, Giardia killer inactive, MCF10A rereplic 3.66µM, IL-1B inflam inh inactive and Vif-APOBEC3F blk inactive.
For Cn1c(=O)c2cc(S(=O)(=O)Nc3cc(C(=O)O)cc(C(=O)O)c3)ccc2n(C)c1=O the results were Vif-A3G inh inactive, SW480 rerep inactive, Giardia killer inactive, MCF10A rereplic inactive, IL-1B inflam inh inactive and Vif-APOBEC3F blk inactive.
`Cc1[nH]c2ccccc2c1CCNC(=O)c1ccc2c(c1[N+](=O)[O-])C(=O)c1ccccc1C2=O` gave Vif-A3G inh inactive, SW480 rerep inconclusive, Giardia killer inactive, MCF10A rereplic inconclusive, IL-1B inflam inh -103.4 and Vif-APOBEC3F blk inactive.
